Inconclusive results are not listed. Active and inactive are the calls of the source. Unless noted, calls come from the whole dose curve; as a rule, active = well fitted curve in the direction sought with a large enough effect in the repeat runs; inconclusive = weak or mixed curves; inactive = no such curve, though single readings can be large; an effect the other way counts as inactive or inconclusive.
Key:
[1] = qHTS RealTime-Glo MT Cell Viability Assay in HEK293 cells - 8 hour (AID 1224887); note: top concentration of the series differs between compounds; nearly all actives have a fitted effect of over 50% in size
Summary of the method: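 HEK293 cells mixed with RealTime-Glo reagents (NanoLuc plus cell-permeant prosubstrate) at 600 cells/well, preincubated 5 h at 37 C/5% CO2, then given 23 nL compound in DMSO. Nonlytic luminescence from viable cells was read at 0, 8, 16, 24, 32 and 40 h.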

[2] = A CellTox Green Cytotoxicity Assay to monitor cytotoxicity in HEK293 cells - 16 hour (AID 1224888); note: nearly all actives have a fitted effect of over 35% in size
Summary of the method: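 HEK293 cells premixed with CellTox Green dye were seeded at 600 cells/well and left 5 h at 37 C/5% CO2 before pin transfer of 23 nL compound in DMSO. Fluorescence from dye bound to dead-cell DNA was read during 40 h treatment.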

[3] = qHTS RealTime-Glo MT Cell Viability Assay in HepG2 cells - 0 hour (AID 1224889); note: nearly all actives have a fitted effect of over 50% in size
Summary of the method: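 Real-time, nonlytic viability: 600 HepG2 cells/well mixed with NanoLuc enzyme plus prosubstrate; 5 h settle, compound (DMSO) added by pintool; luminescence monitored over 40 h at 37 C.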

[4] = A CellTox Green Cytotoxicity Assay to monitor cytotoxicity in HepG2 cells - 8 hour (AID 1224890); note: nearly all actives have a fitted effect of over 45% in size
Summary of the method: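 HepG2 cells were seeded together with the CellTox Green dye at 600 cells/well, left 5 h at 37 C/5% CO2, then given compounds in DMSO. Fluorescence from dye bound to dead-cell DNA was read repeatedly over 40 h of treatment at 37 C.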

[5] = qHTS assay to identify small molecule antagonists of the estrogen receptor alpha (ER-alpha) signaling pathway using the BG1 cell line in the presence of 0.1 nM 17-beta-estradiol - cell viability counter screen (AID 1259241); note: nearly all actives have a fitted effect of over 40% in size
Summary of the method: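 Estradiol-stimulated (0.1 nM) VM7Luc4E2 cells exposed to compounds 22 hr; viability measured by fluorescence of cleaved CellTiter-Fluor substrate after 30 min.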

[6] = qHTS assay to identify small molecule antagonists of the androgen receptor (AR) signaling pathway using the MDA cell line in the presence of 0.5 nM R1881 - cell viability counter screen (AID 1259242); note: nearly all actives have a fitted effect of over 45% in size
Summary of the method: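 MDA-kb2 cells (human breast carcinoma, stably carrying MMTV-luciferase reporter) were exposed to compounds with 0.5 nM R1881 (final) for 16 hr at 37C, 0% CO2; viability then read as live-cell protease fluorescence (CellTiter-Fluor, 30 min) in the same wells.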

[7] = molecular target: Androgen receptor (Homo sapiens) (UniProt P10275); test: qHTS assay to identify small molecule antagonists of the androgen receptor (AR) signaling pathway using the MDA cell line in the presence of 0.5 nM R1881 (AID 1259243); note: nearly all actives have a fitted effect of over 50% in size; note: potency is the fitted concentration of half-maximal effect
Summary of the method: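 MDA-kb2 human breast carcinoma cells carrying an MMTV-luciferase reporter (AR- and GR-responsive) were plated, rested 5 hr at 37C, dosed with compounds, then stimulated with 0.5 nM R1881 (final) for 16 hr; luminescence was read after ONE-Glo.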

[8] = qHTS assay to identify small molecule HDAC inhibitors (AID 1259364); note: nearly all actives have a fitted effect of over 45% in size; note: potency is the fitted concentration of half-maximal effect; for activity change, negative = inhibition: top concentration of the series differs between compounds
Summary of the method: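 Wild-type HCT-116 cells were plated overnight, exposed to compounds for 2 h at 37 °C, then given HDAC-Glo class I/II luminogenic reagent for 30 min at room temperature before luminescence was read.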

[9] = qHTS assay to identify small molecule phospholipidosis (PLD) inducers (AID 1259344; active = well fitted curve in the direction sought with a large enough effect; an effect the other way counts as inactive or inconclusive)
Summary of the method: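 Fluorescent phospholipid staining (LipidTOX Red) measured by automated microscopy in fixed HepG2 cells after 24 h treatment; nuclei counterstained with Hoechst 33342; amiodarone as reference inducer.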

[10] = molecular target: Estrogen receptor (Homo sapiens) (UniProt P03372); test: qHTS assay to identify small molecule antagonists of the estrogen receptor alpha (ER-alpha) signaling pathway using the BG1 cell line in the presence of 0.1 nM 17-beta-estradiol (AID 1259244); note: nearly all actives have a fitted effect of over 50% in size
Summary of the method: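 VM7Luc4E2 cells (endogenous full-length ER-alpha, stable 4xERE-luciferase) were grown 5 days in phenol red-free medium with charcoal-stripped FBS, then exposed 22 h at 37C to compounds plus 0.1 nM (final) 17beta-estradiol; ONE-Glo luminescence read-out.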
% is set by controls: 0 for no effect and ±100 for the full control effect.

Estrogen receptor (Homo sapiens), sequence (P03372 whole entry, looked up): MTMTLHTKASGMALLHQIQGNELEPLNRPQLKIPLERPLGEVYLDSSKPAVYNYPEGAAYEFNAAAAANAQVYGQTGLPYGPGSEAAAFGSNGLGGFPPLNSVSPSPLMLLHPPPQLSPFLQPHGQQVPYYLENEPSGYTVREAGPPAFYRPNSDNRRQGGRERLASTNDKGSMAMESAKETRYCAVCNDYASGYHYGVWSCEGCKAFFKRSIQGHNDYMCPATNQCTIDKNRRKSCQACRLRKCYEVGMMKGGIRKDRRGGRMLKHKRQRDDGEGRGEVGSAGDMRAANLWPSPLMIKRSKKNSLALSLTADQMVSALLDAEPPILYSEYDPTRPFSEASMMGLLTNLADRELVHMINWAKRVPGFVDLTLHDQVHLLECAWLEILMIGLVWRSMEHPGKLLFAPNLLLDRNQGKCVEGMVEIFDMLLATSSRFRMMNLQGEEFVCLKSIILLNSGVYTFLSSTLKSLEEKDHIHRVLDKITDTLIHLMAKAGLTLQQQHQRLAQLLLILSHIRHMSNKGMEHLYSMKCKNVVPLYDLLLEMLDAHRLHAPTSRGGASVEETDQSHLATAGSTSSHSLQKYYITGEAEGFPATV
Androgen receptor (Homo sapiens), sequence (P10275 whole entry, looked up): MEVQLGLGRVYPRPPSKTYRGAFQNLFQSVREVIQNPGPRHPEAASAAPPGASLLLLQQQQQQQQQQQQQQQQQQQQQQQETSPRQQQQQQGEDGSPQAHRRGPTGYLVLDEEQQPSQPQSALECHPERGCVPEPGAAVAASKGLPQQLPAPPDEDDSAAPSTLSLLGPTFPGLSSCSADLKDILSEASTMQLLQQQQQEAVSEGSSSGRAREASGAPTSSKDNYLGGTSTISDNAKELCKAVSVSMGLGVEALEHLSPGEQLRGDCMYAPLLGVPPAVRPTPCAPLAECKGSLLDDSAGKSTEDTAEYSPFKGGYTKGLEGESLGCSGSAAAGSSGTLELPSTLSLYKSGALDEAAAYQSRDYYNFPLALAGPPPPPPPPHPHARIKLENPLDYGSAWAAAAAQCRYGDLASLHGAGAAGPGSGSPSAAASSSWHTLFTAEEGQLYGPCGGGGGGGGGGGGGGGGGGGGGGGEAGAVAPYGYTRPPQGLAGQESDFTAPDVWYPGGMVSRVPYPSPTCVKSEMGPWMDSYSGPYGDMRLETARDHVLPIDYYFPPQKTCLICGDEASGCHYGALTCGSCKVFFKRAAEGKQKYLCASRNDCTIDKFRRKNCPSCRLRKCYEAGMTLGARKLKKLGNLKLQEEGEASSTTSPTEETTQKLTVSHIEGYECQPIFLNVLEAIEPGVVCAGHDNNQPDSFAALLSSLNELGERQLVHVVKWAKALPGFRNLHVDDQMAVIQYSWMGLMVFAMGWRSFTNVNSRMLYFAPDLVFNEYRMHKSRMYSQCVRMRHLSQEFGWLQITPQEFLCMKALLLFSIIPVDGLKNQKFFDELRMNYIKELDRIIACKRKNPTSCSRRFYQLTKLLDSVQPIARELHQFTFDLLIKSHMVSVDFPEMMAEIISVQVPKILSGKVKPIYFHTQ

CCO/C=C1\N=C(c2ccccc2)OC1=O
inactive: outcome [1] | Potency [2] | Potency [3] | Potency [4] | outcome [5] | outcome [6]

CC(=O)c1ccc(O)c(C(N)=O)c1
inactive: outcome [1] | Potency [2] | Potency [3] | Potency [4] | outcome [5] | outcome [6] | Potency [7] | Potency [8]

C=C(C)C(=O)OCCCC
inactive: outcome [1] | Potency [2] | Potency [3] | Potency [4] | outcome [5] | outcome [6] | Potency [7] | Potency [8]

CC(C)(C)OC=O
inactive: outcome [1] | Potency [2] | Potency [3] | Potency [4] | outcome [5] | outcome [6]

CC(C)(C)NCC(O)COc1cccc2c1CCC(=O)N2 (stereo not drawn)
inactive: outcome [1] | Potency [2] | Potency [3] | Potency [4] | outcome [5] | outcome [6] | Potency [7] | Potency [9] | Potency [8]

CCCC(C)C(O)CC (stereo not drawn)
inactive: outcome [1] | Potency [2] | Potency [3] | Potency [4] | outcome [5] | outcome [6]

Cc1nc2ccc(Cl)cc2[nH]1
inactive: outcome [1] | Potency [2] | Potency [3] | Potency [4] | outcome [5] | outcome [6]

COc1cc(OC)cc(OC)c1
inactive: outcome [1] | Potency [2] | Potency [3] | Potency [4] | outcome [5] | outcome [6] | Potency [7] | outcome [10] | Potency [9] | Potency [8]

CCN(CC)CC
inactive: outcome [1] | Potency [2] | Potency [3] | Potency [4] | outcome [5] | outcome [6]

NNC(=O)OCc1ccccc1
inactive: outcome [1] | Potency [2] | Potency [3] | Potency [4] | outcome [5] | outcome [6] | Potency [7] | outcome [10] | Potency [8]

CC1(C)C(=O)C(C)(C)C1=O
inactive: outcome [1] | Potency [2] | Potency [3] | Potency [4] | outcome [5] | outcome [6] | Potency [7] | Potency [8]

C[C@@H](CN1CC(=O)NC(=O)C1)N1CC(=O)NC(=O)C1
inactive: outcome [1] | Potency [2] | Potency [3] | Potency [4] | outcome [5] | outcome [6] | Potency [7] | outcome [10] | Potency [9]

O=Cc1ccccc1S(=O)(=O)O
inactive: outcome [1] | Potency [2] | Potency [3] | Potency [4] | outcome [5] | outcome [6]

C=CCN1CCc2nc(N)sc2CC1
inactive: outcome [1] | Potency [2] | Potency [3] | Potency [4] | outcome [5] | outcome [6] | Potency [7] | Potency [9] | Potency [8]

C=CCN(CC=C)CC=C
inactive: outcome [1] | Potency [2] | Potency [3] | Potency [4] | outcome [5] | outcome [6]

CC(=O)/C=C/C=C1/C2CCC(C2)C1(C)C (stereo not drawn)
inactive: outcome [1] | Potency [2] | Potency [3] | Potency [4] | outcome [5] | outcome [6] | Potency [7] | outcome [10] | Potency [8]

CCCCCCCCC1CO1 (stereo not drawn)
inactive: outcome [1] | Potency [2] | Potency [3] | Potency [4] | outcome [5] | outcome [6] | Potency [7]

CC(C)C[P+](C)(CC(C)C)CC(C)C
inactive: outcome [1] | Potency [2] | Potency [3] | Potency [4] | outcome [5] | outcome [6]

C=CC(=O)CC
inactive: outcome [1] | Potency [2] | Potency [3] | Potency [4] | outcome [5] | outcome [6]

Nc1cc(S(=O)(=O)O)ccc1O
inactive: outcome [1] | Potency [2] | Potency [3] | Potency [4] | outcome [5] | outcome [6] | Potency [7] | outcome [10] | Potency [8]

CCCCCCCCCCCCCCCCN(C)C
inactive: activity change, negative = cytotoxicity [1] 5.23% [at 6.97 µM] | activity change [2] 0.327% [at 6.97 µM, stronger effect = higher value] | activity change, negative = cytotoxicity [3] 4.22% [at 6.97 µM] | cytotoxicity increase [4] 2.33% [at 6.97 µM] | activity change, negative = cytotoxicity [5] 8.65% [at 8.39 µM] | viability change, negative = cytotoxic [6] 0.99% [at 8.39 µM] | activity, negative = inhibition [7] 15.5% [at 8.39 µM] | activity change, negative = inhibition [10] 15.1% [at 8.39 µM] | activity change, negative = inhibition [8] 2.04% [at 8.39 µM]

CCCc1ncc(C(=O)O)s1
inactive: outcome [1] | Potency [2] | Potency [3] | Potency [4] | outcome [5] | outcome [6] | Potency [7] | Potency [8]

Cc1ccc(N)nc1
inactive: outcome [1] | Potency [2] | Potency [3] | Potency [4] | outcome [5] | outcome [6] | Potency [7] | outcome [10]

O=C[C@@H](O)[C@H](O)[C@H](O)CO
inactive: outcome [1] | Potency [2] | Potency [3] | Potency [4] | outcome [5] | outcome [6] | Potency [7]

CSC(=O)c1cccc2nnsc12
active: Potency [7] 15.4 µM
inactive: outcome [1] | Potency [2] | Potency [3] | Potency [4] | outcome [5] | outcome [6] | outcome [10] | Potency [8]

Cc1ccc2ccccc2n1
inactive: outcome [1] | Potency [2] | Potency [3] | Potency [4] | outcome [5] | outcome [6]

C/C(=N\O)c1ccc(OCC(=O)N2CCCCC2)cc1
active: Potency [8] 8.41 µM
inactive: outcome [1] | Potency [2] | Potency [3] | Potency [4] | outcome [5] | outcome [6] | Potency [7] | outcome [10] | Potency [9]

N#Cc1ccccc1C#N
inactive: outcome [1] | Potency [2] | Potency [3] | Potency [4] | outcome [5] | outcome [6] | Potency [7] | outcome [10] | Potency [8]

CC(O)C(CO)C(C)O (stereo not drawn)
inactive: outcome [1] | Potency [2] | Potency [3] | Potency [4] | outcome [5] | outcome [6] | Potency [7] | Potency [8]

From PubChem BioAssay (Tox21)
